# uPA generation: inhibitors of cell surface uPA generation | AID 540303 | 330,000 compounds, 0.31% hits | Potency, µM (top dose mostly 38.3 µM), inactives show at the top dose activity change, negative = inhibition, hits mostly inhibitors | cell surface uPA generation assay, qHTS; active = well fitted inhibition curve with a large enough effect; inconclusive = small, poorly fitted or top-dose-only effect; inactive = no such curve, though single readings can be large or run the other way; tested in mouse RAW 264.7 cells; also: potency is read from the fitted curve at half-maximal effect; nearly all actives have a fitted effect of over 55% in size
# HT1080 IDH1KD tx: kills HT-1080 cells with IDH1 knockdown | HT-1080 IDH1 knockdown viability, ATP luminescence, 48 h | Potency, µM (titrated, usually from 46.1 µM), without a hit: at the highest dose activity, negative = toxicity, actives largely listed as cytotoxic | 360,000 compounds, 2% hits | AID 686971;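 also: potency is read from the fitted curve at half-maximal effect; 0% = DMSO wells and -100% = cell-free medium wells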
#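 Cytotoxicity counter-line: IDH1KD HT-1080, 48 h, CellTiter-Glo. Curves classed by r2, magnitude and activity.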
# IL-1B inflam inh: inhibitors of inflammasome signaling (IL-1 beta secretion); 360,000 compounds, 4.7% hits; activity change, % at 57.5 µM; THP-1 LPS/ATP IL-1B secretion, AlphaLISA, 16 h; active compounds read low; AID 743279; in the data active = activity change below about -50%; inconclusive = mostly about -30% to -49%
#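 THP-1 cells pretreated 1 hr with compounds (up to 57.5 uM final), then stimulated with LPS (250 ng/mL final) plus ATP (1.25 mM final); secreted IL-1B measured by AlphaLISA after 16 hr, decreased signal indicating inhibition.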
# DT40 TDP1 no CPT: qHTS for Inhibitors of human tyrosyl-DNA phosphodiesterase 1 (TDP1): qHTS in cells in absence of CPT | DT40 Tdp1-/- hTDP1 cells, no CPT, ATP luminescence, 48 h | Potency, µM (titrated, usually from 46.2 µM), for inactives: at the top dose activity change, negative = growth inhibition, usual class: inhibitors | 420,000 compounds, 15% hits; also: potency is read from the fitted curve at half-maximal effect; nearly all actives have a fitted effect of over 55% in size
#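 Growth of hTDP1-complemented DT40 Tdp1-knockout cells is measured by ATP luminescence after at least 48 hr compound exposure at 37 °C, with DMSO substituting for the 20 nM CPT used in the parallel screen.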
# HT1080NT lethal: kills 2HG-producing HT-1080-NT fibrosarcoma cells; Potency, µM (top dose mostly 46.1 µM), for the others: at the highest dose activity, negative = less viability, hits mostly cytotoxic; AID 686970; HT-1080-NT fibrosarcoma viability, CellTiter-Glo ATP luminescence, 48 h; 360,000 compounds, 1.6% hits;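 also: NT is the 2HG producing partner of a matched IDH1 knockdown line; potency is read from the fitted curve at half-maximal effect; 0% = DMSO-treated cells and -100% = media-only wells without cells; nearly all actives have a fitted effect of over 55% in size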
#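 A 48-hour cytotoxicity screen used HT-1080-NT cells plated 2 hours before compound delivery. ATP-based CellTiter-Glo luminescence measured viability, normalized to DMSO and no-cell controls.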
# DT40 TDP1 CPT: DT40-hTDP1 cell growth loss with CPT | chicken DT40 Tdp1-/-;hTDP1 cells + 20 nM CPT, ATP luminescence, 48 h | Potency, µM (top dose mostly 46.2 µM), for inactives: at the highest dose activity change, negative = growth inhibition, usual class: inhibitors | 420,000 compounds, 12% hits | AID 686979; also: potency is read from the fitted curve at half-maximal effect; nearly all actives have a fitted effect of over 55% in size
#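 Cell growth measured by CellTiter-Glo luminescence after a minimum 48 h, 37 C compound exposure with 20 nM CPT in Tdp1-knockout DT40 cells stably expressing hTDP1, seeded 400/well; qHTS titration format.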
# * = called active by the depositor; i = inactive; ? = inconclusive; / = no result given. This is a sample that favours compounds with a hit; in the whole collection about 19% have one here. Unless noted, calls follow the shape of the dose curve; as a rule, active = well fitted curve in the direction sought with a large enough effect; inconclusive = small, poorly fitted or top-dose-only effect, or another doubt; inactive = no such curve, though single readings can be large; an effect the other way counts as inactive or inconclusive. Unless noted, % is scaled to controls: 0 for no effect and ±100 for the full control effect.
SMILES,uPA generation,HT1080 IDH1KD tx,IL-1B inflam inh,DT40 TDP1 no CPT,HT1080NT lethal,DT40 TDP1 CPT
CN(Cc1ccnc2ccccc12)C(=O)C1CCC(=O)N(Cc2ccccc2F)C1 (centres undefined),-3%,16%,i,-10%,7%,11%
O=C(NCc1ccc(F)cc1)c1cc(C2CCCN(S(=O)(=O)c3ccccc3)C2)on1 (centres undefined),/,0%,-7,16µM*,-3%,?
COc1ccc(C(=O)N(Cc2ccc(C(C)C)cc2)C2CCS(=O)(=O)C2)cc1 (centres undefined),/,/,/,15µM*,/,?
Cc1ccc(C(=O)N2CCN(CCc3ccncc3)CC2)cc1,/,/,/,-3%,/,7%
COc1ccc(OC[C@@H](O)CNC(=O)c2cccc3c2C(=O)c2ccc(-c4ccc(F)cc4OCc4ccccc4)cc2S3(=O)=O)cc1,7%,-3%,-17,10µM*,-4%,7.3µM*
CCOC(=O)c1c(NC(=O)COc2cccc(C)c2C)sc2c1CCC(CC)C2 (centres undefined),/,/,/,-15%,/,8%
COc1ccc(OC)c(CNC(=O)c2ccc(Sc3ccc(C)cc3)c(N)c2)c1,/,/,/,21µM*,/,23µM*
CCN1CCN(c2ccc(S(=O)(=O)N3CCCCC3)cc2NC(=O)CC(NC(C)=O)c2ccccc2)CC1 (centres undefined),-11%,-2%,-6,-15%,-3%,-1%
COc1cc(/C=N/Nc2snc(SC)c2C#N)ccc1O,/,3.2µM*,17,3.2µM*,?,4µM*
CCCCN(Cc1ccco1)S(=O)(=O)c1ccc(-c2ccc(=O)[nH]n2)s1,4%,-5%,42,?,-9%,?
COc1cccc(CNC(=O)c2cccc(-n3c(C)nc4cccnc43)c2C)c1,/,/,/,?,/,21µM*
CCCN(CC(=O)Nc1cc(Cl)ccc1Cl)C(=O)c1ccc2n[nH]nc2c1,13%,-2%,-27,1%,-6%,3%
Cc1cccnc1CN1CCN(C(=O)c2cc(COc3ccc4ncccc4c3)on2)CC1,-7%,?,-24,7.3µM*,-6%,5.8µM*
C#CC[N+](C)(C)C(C#Cc1ccccc1)CC=C (centres undefined),-1%,?,-73*,18µM*,-17%,12µM*
O=C(NCc1ccccc1F)Nc1ccc([N+](=O)[O-])cc1,/,-4%,-15,26µM*,-10%,?
O=C(CN1c2ccccc2Sc2ccccc21)N/N=C/c1ccccc1,12%,-4%,-5,?,-14%,?
COc1ccc(S(=O)(=O)N2CCOCC2)cc1NC(=O)C1CCCN1C(=O)c1cccs1 (centres undefined),-9%,-2%,-19,?,-1%,0.26µM*
CCOC(=O)c1cn2nc(-c3ccc(OCC)cc3)cc2nc1C1CCN(C(=O)OC(C)(C)C)CC1,4%,9%,-1,16µM*,4%,?
Oc1nc(Nc2ccccc2)sc1/C=C1\C=Nc2ccccc21,-6%,-8%,32,-30%,-9%,-26%
Cc1ccc(C)c(N2CCN(C(=O)c3ccc(NC(=O)c4nsc5ccccc45)cc3)CC2)c1,/,/,/,18µM*,/,21µM*
CCN1CCN(Cc2nc3c(c(=O)[nH]c(=O)n3C)n2Cc2ccccc2Cl)CC1,-2%,11%,4,-16%,-3%,-10%
Cc1cc2c(cc1C)-c1nnnn1C(N1CCC(Cc3ccccc3)CC1)C(=O)N2 (centres undefined),/,?,-1,9.2µM*,?,15µM*
CCNc1ncc2nc(-c3cc(F)cc(F)c3)c(=O)n(CCOC)c2n1,/,/,/,-5%,/,-15%
Cc1[nH]c(C)c(S(=O)(=O)N2CCN(c3ccccc3F)CC2)c1C(=O)N1CCCC1,-2%,-2%,-1,13%,-2%,1%
C=CCOc1ccc(C(=O)c2ccccc2)c(OCC(=O)NC2(C#N)CCCC2)c1,19%,-18%,-60*,?,?,?
SMILES,uPA generation,HT1080 IDH1KD tx,IL-1B inflam inh,DT40 TDP1 no CPT,HT1080NT lethal,DT40 TDP1 CPT
Cc1ccc(/C(=C\CN2CCCC2)c2cccc(/C=C/C(=O)O)n2)cc1,/,/,/,-7%,/,-6%
Cc1[nH]c2ccccc2c1SCC(=O)N1CCN(c2ccccc2)CC1,-7%,5%,-19,26µM*,16%,?
CN(C)CCN(C(=O)c1ccco1)c1nc2cc3c(cc2s1)OCCO3,?,-13%,7,3.7µM*,-22%,4.6µM*
CC(C)N(C)c1ncnc2c1ncn2[C@H]1CN(Cc2ccc(F)cc2)C[C@@H](CO)O1,/,-2%,-5,?,4%,?
CC(C)CN1CCN(Cc2nc3ccccc3s2)CC1CCO (centres undefined),2%,5%,-2,-8%,2%,-1%
CC(=O)c1ccc(Nc2cc(C)nc3ccc(C)cc23)cc1,-5%,?,-104*,?,21µM*,?
COC(=O)C1=C(c2ccccc2)c2ccccc2S(=O)(=O)N1CC(=O)Nc1cccc(C(C)=O)c1,/,/,/,?,/,-19%
CN(C)c1ncc2nc(CCc3ccccc3)c(=O)n(Cc3ccc(F)cc3)c2n1,/,/,/,-27%,/,2%
Cc1ccc(C)c(-n2nnnc2Sc2nnnn2-c2ccccc2)c1,-15%,16µM*,-109*,13µM*,?,?
OC(c1ccc2c(c1)CN(Cc1cccc3nccnc13)CCO2)C1CCCCC1 (centres undefined),/,/,/,-19%,/,6%
CC(Sc1nnc(NCc2ccccc2)s1)C(=O)Nc1ccc2c(c1)C(=O)c1ccccc1C2=O (centres undefined),-3%,-5%,-2,18µM*,-2%,?
COC(CNC(=O)CCc1c(C)nc2c(c(C)nn2-c2ccc(C)cc2)c1C)OC,8%,5%,-18,?,4%,?
Nc1nnc(-c2ccccc2)c(-c2ccccc2)n1,-5%,6%,-7,?,5%,?
CCN(CC)c1ccc(NC(=O)c2ccc3c(c2)c(C)c(C)n3C)cc1,-10%,?,-17,18µM*,18µM*,23µM*
COc1cccc(Oc2cc(Cl)nc(N)n2)c1,-6%,1%,15,5%,7%,16%
